An excerpt weighted towards active compounds, which were near 7.4% of everything screened.
ELG1 genotox: induces genotoxicity in HEK293T cells with luciferase-tagged ELG1. AID 504466. actives 1.3% (n = 330,000). HEK293T ELG1-luciferase reporter, luminescence, 16 h. Potency, µM (series often up to 46 µM), for inactives: at the highest dose activity change, positive = activation, most hits filed as activators; note: % of control where 0% means no effect; nearly all actives have a fitted effect of over 60% in size
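Screening used a luciferase reporter fused to human ELG1 in HEK293T cells. Luminescence was read on a CCD plate imager after 16 hr exposure and 30 min ONE-Glo incubation.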
FLuc modulator: firefly luciferase modulation, counter-screen for miR-21 project; actives 6.9% (n = 360,000); AID 588342; P08659; purified FLuc, Km substrates, luminescence inhibition; Potency, µM (highest dose often 57.5 µM), without a hit: at the top dose activity change, negative = inhibition, most hits filed as inhibitors;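 note: plate controls were vehicle for no effect and reference inhibitor for full effect; nearly all actives have a fitted effect of over 55% in size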
Target sequence (P08659 whole entry, looked up): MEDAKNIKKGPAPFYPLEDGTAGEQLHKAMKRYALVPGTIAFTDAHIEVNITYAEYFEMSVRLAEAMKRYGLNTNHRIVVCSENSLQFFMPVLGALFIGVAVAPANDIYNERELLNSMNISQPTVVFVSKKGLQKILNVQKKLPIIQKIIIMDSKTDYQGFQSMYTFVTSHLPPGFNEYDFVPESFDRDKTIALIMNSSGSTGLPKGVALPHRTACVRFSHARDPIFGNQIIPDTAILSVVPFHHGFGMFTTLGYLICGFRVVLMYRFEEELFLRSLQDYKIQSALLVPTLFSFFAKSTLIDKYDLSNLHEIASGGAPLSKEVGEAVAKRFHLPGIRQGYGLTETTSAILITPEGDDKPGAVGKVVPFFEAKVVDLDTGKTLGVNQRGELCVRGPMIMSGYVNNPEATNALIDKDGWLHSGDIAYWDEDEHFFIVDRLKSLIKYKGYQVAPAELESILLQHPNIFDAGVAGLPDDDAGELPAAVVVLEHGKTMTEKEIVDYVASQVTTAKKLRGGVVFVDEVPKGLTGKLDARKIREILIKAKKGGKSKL
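Purified P. pyralis luciferase (10nM final) with 10uM D-luciferin and 10uM ATP (Km levels) in 50mM Tris acetate pH 7.5, 10mM Mg acetate, 0.01% Tween-20, 0.05% BSA; qHTS 6-point titration, ~60 µM downward; luminescence read.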
Rab9 prom act: activators of Rab9 promoter; Potency, µM (doses to about 9.22 µM), inactives show at the top dose activation, negative = inhibition, actives largely listed as activators; Huh7 Rab9 promoter-luciferase reporter, luminescence, 24 h; actives 2.8% (n = 320,000); note: % of control where 0% means no effect; nearly all actives have a fitted effect of over 60% in size
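Huh7 cells stably carrying Rab9 promoter–luciferase reporter, plated 1500 cells/well, compound added after 2 h and incubated 24 h at 37 °C; luciferase luminescence then read after 10 min with detection reagent.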
NPC1 promoter act: activates the NPC1 promoter; Huh7 NPC1 promoter luciferase reporter, 24 h; Potency, µM (doses to about 9.22 µM), without a hit: at the top dose activation, usual class: activators; actives 2.4% (n = 320,000); note: % of control where 0% means no effect; nearly all actives have a fitted effect of over 60% in size
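In 1536-well qHTS, Huh7 cells harboring an NPC1 promoter–luciferase construct received compound for 24 h; activation was quantified by luminescence following luciferase reagent addition.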
SMN2 splice enh: SMN2 splice variant enhancement. Potency, µM (doses to about 46.1 µM), for the others: at the top dose activity change, positive = activation, actives largely listed as activators. HEK293 SMN2-luciferase splicing reporter, luminescence, 30-36 h. actives 2.8% (n = 210,000); note: % of control where 0% means no effect; nearly all actives have a fitted effect of over 55% in size
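HEK293 cells carry an SMN2 […]–luciferase reporter in which exon 7 inclusion puts luciferase in frame. Cells were plated 10-12 h before compound addition, then incubated 30-36 h at 37C. ONE-Glo luminescence was read; sodium butyrate at 4.5 mM final served as control.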
* hit, by the source's call; ? = inconclusive; . = not tested or not shown; [ ] = another dose, or the depositor's remark. Calls come from the whole dose curve; as a rule, active = well fitted curve in the direction sought with a large enough effect; inconclusive = small, poorly fitted or top-dose-only effect, or another doubt; inactive = no such curve, though single readings can be large; an effect the other way counts as inactive or inconclusive. Potency is the fitted concentration of half-maximal effect.

SMILES	ELG1 genotox	FLuc modulator	Rab9 prom act	NPC1 promoter act	SMN2 splice enh
O=C(CCCn1c(=O)c2ccccc2n(CC(=O)Nc2cccc(C(F)(F)F)c2)c1=O)NCc1ccc2c(c1)OCO2	.	-10.0%	.	.	3.5%
CCCc1ccc(S(=O)(=O)N2CCC(c3nnc(-c4cccc(C)c4)o3)CC2)cc1	.	-18.6%	.	.	-30.0%
O=C(c1ccncc1)N1CCC2(CCCN(c3cccc(-c4ccccc4)c3)C2)CC1	.	.	.	.	-26.3%
O=C(O)c1ccc(-c2ccc(Cl)cc2Cl)o1	11.9%	?	18.3%	1.5%	-7.0%
CCOC(=O)C1(Cc2cccc(OC)c2)CCCN(Cc2cc(OC)c(O)c(OC)c2)C1 (stereo not given)	-3.9%	-2.5%	7.0%	3.8%	.
O=C(Nc1ccccc1C(=O)N/N=C/c1ccco1)c1ccc(Cl)cc1	0.6%	2.13µM*	1.8%	11.7%	0.6%
COc1cccc(NC(=O)Nc2cccc(C(=O)O)c2)c1	-10.2%	0.169µM*	?	?	.
C/C=C(\C)C(=O)OC1[C@@H]2C=C3C4CC(=O)OC(c5ccoc5)[C@]4(C)CCC3[C@@](C)(C2=O)C(C(O)C(=O)OC)C1(C)C (stereo not given in full)	.	.	.	.	-12.5%
CCc1nnc(NC(=O)c2ccc(S(C)(=O)=O)cc2)s1	13.3%	21.3µM*	26.2%	?	.
C=CCOC(=O)Cn1cnc2c(sc3nc(C)cc(C)c32)c1=O	?	10.7µM*	?	?	.
CC(C)N(C(=O)Cn1cc(S(=O)(=O)Cc2ccc(C(F)(F)F)cc2)c2ccccc21)C(C)C	.	4.5%	.	.	.
Cc1cccc(-c2nc(SCCCOc3cc(C)c(Cl)c(C)c3)n3[nH]c(=O)cc3n2)c1	.	-4.1%	.	.	.
CCCOc1cccc(C(=O)Nc2ccc(Br)cc2F)c1	?	2.69µM*	?	?	12.6µM*
Cn1c(/C=N/O)nc2ccccc21	4.1%	-3.0%	12.6%	6.9%	.
O=C(Nc1nnc(-c2ccc3c(c2)CCCC3)o1)c1ccccc1Cl	-0.9%	23.9µM*	6.6%	2.2%	16.2%
O=C(Cc1ccccc1)N/N=C/c1ccccc1F	10.5%	-18.3%	-0.3%	10.2%	18.0%
Cc1ccc(/C=N/Nc2cc(C)nc(NCc3ccccc3)n2)cc1	-5.4%	10.7µM*	-5.5%	-1.9%	.
O=C(Nc1ccc2ncccc2c1)c1cccc(Br)c1	?	10.7µM*	2.51µM*	?	.
CCOc1ccc(-c2cn(-c3ccc(OC)cc3)c(SCC(=O)Nc3ccccc3Cl)n2)cc1	.	2.0%	.	.	.
O=C(/C=C/c1ccc([N+](=O)[O-])cc1)c1cccs1	4.9%	-17.1%	11.9%	-1.0%	.
Cc1cc(C(=O)Nc2ccccn2)cs1	?	10.7µM*	1.41µM*	1.41µM*	7.94µM*
O=C(Nc1cccc(S(=O)(=O)N2CCOCC2)c1)c1cc2ccccc2o1	-8.2%	16.9µM*	1.1%	0.7%	.
CC1(C)Cc2nc3sc(C(N)=O)c(N)c3cc2CO1	16.9%	?	?	22.0%	.
O=C(Nc1nnc(CC2=CCCCC2)s1)c1cccs1	14.6µM*	?	?	?	14.1µM*
CCOc1ccc(OCC)c(NC(=O)c2ccc(-c3ccccc3)s2)c1	.	2.5%	.	.	3.9%
SMILES	ELG1 genotox	FLuc modulator	Rab9 prom act	NPC1 promoter act	SMN2 splice enh
CC(=O)c1cc2c(cc1O)OC(C)(C)C=C2	.	.	.	.	-3.4%
Cc1nn(-c2ccccc2)c(N)c1N=Nc1ccc2ccccc2c1	?	10.7µM*	3.55µM*	?	12.6µM*
O=C(CSc1nnc(NC(=O)c2cccc(F)c2)s1)NC1CC1	20.7%	15.1µM*	4.7%	19.7%	.
O=C(Nc1cccc(-c2nn[nH]n2)c1)c1ccc(Cl)s1	0.6%	15.1µM*	5.4%	-1.2%	.
COc1cccc([C@@H]2Oc3ccc(Br)cc3C[C@H]2OC(=O)NCCc2ccc(OC)c(OC)c2)c1	.	.	.	.	-0.7%
Cc1csc2nc(-c3cccc(NC(=O)c4ccc(S(N)(=O)=O)cc4)c3)cn12	.	9.53µM*	.	.	.
COc1cccc2cc(-c3cn4c(n3)sc3cc(F)ccc34)c(=O)oc12	.	2.39µM*	.	.	.
COc1cn(-c2ccccc2)nc1C(=O)Nc1ccccc1	16.0%	13.5µM*	?	?	.
CC(C)CCNC(=O)CCCN1C(=O)c2ccccc2Sc2ncccc21	.	2.2%	.	.	.
Clc1ccc(-c2cn3cccnc3n2)cc1	16.4µM*	10.7µM*	?	26.9%	-5.0%
COCCN=C1OC(=O)N2C(=O)C3=C4C(C[C@H]5C(=O)N(c6ccccc6)C(=O)[C@H]5[C@H]4[C@@]12Cc1ccccc1)[C@H]1C(=O)N(c2ccccc2)C(=O)[C@H]1[C@H]3C (stereo not given in full)	.	.	.	.	-2.5%
CCc1ccc(-n2c(SCC(=O)NC(C)CC)nc3n[nH]c(C)c3c2=N)cc1 (stereo not given)	.	-5.3%	.	.	.
COc1cccc(C(=O)NC(=S)Nc2ccc(Cl)c(C(=O)O)c2)c1	.	?	.	.	-2.6%
N/C(=N\OC(=O)c1ccc(Br)cc1)c1ccccc1	?	0.213µM*	2.82µM*	3.16µM*	?
CCCCn1c(=S)[nH]c2cc(S(=O)(=O)N3CCOCC3)ccc21	0.3%	.	.	.	.
C=Cc1ccc(COc2ccc3oc(-c4ccccc4)c(C(=O)OCC)c3c2)cc1	.	-1.7%	.	.	-7.8%
CCOC(=O)N1CCc2c(sc3c2c(=O)n(-c2ccc(Cl)cc2)c(=O)n3CC(=O)Nc2ccccc2)C1	.	-0.8%	.	.	.
Cc1ccc(C)c(N2CCN(C(=O)C3CCN(c4nc5ccc(C)cc5[nH]4)CC3)CC2)c1	.	-15.4%	.	.	.
O=C(/C=C/c1ccccc1)N1CCC(Cc2ccccc2)CC1	10.8%	15.1µM*	29.6%	23.5%	.
Cn1ncc(Cl)c1C(=O)Nc1ccc2c(c1)OCO2	13.0%	-10.1%	18.1%	16.6%	.
N#C/C(=C\c1cc(Br)c(O)c(Br)c1)c1nc2ccccc2c(=O)[nH]1	.	15.1µM*	.	.	-7.4%
COc1cc(/C=N/Nc2ccccc2)ccc1O	?	15.1µM*	-0.5%	4.2%	.
Cc1ccc(CNC(=O)Cn2ccn(-c3ccc(C)c(C)c3)c(=O)c2=O)cc1	.	-8.9%	.	.	.
CCc1nonc1NC(=O)c1oc2ccc(Br)cc2c1C	10.1%	-0.2%	23.8%	21.4%	-0.8%
Cc1cccc(N2C(=O)CS(=O)(=O)C23C(=O)N(Cc2c(F)cccc2Cl)c2ccccc23)c1 (stereo not given)	.	4.6%	.	.	.
O=S(=O)(c1cccc(-c2cn3cccnc3n2)c1)N1CCCCCC1	-18.9%	2.2%	8.5%	0.2%	-14.9%
CCCCNc1c(-c2ccc(-c3ccc(C(C)=O)cc3)c(OC)c2)nc2cnccn12	-29.8%	-14.0%	-6.8%	-0.1%	.
COc1cccc(NC(=O)C(=S)NC2CCCCC2)c1	?	2.39µM*	0.794µM*	2µM*	3.55µM*
